Results published in ChEMBL document CHEMBL3988442, “University of Dundee, Small-Polar-MMV Screening Library” (2021).
For some assays here: Results with a measured potency or affinity are listed apart.

Key:
Parameters in all cases: scale not given: direction of the effect not stated beside the values
[1] = molecular target: Protein translocase subunit SecA (Escherichia coli (strain K12)) (UniProt P10408); experiment: Assay to Identify E. coli SecA ATPase Inhibitors; format: functional; conditions: 30 µM
Protein translocase subunit SecA (Escherichia coli (strain K12)), sequence (P10408 whole entry): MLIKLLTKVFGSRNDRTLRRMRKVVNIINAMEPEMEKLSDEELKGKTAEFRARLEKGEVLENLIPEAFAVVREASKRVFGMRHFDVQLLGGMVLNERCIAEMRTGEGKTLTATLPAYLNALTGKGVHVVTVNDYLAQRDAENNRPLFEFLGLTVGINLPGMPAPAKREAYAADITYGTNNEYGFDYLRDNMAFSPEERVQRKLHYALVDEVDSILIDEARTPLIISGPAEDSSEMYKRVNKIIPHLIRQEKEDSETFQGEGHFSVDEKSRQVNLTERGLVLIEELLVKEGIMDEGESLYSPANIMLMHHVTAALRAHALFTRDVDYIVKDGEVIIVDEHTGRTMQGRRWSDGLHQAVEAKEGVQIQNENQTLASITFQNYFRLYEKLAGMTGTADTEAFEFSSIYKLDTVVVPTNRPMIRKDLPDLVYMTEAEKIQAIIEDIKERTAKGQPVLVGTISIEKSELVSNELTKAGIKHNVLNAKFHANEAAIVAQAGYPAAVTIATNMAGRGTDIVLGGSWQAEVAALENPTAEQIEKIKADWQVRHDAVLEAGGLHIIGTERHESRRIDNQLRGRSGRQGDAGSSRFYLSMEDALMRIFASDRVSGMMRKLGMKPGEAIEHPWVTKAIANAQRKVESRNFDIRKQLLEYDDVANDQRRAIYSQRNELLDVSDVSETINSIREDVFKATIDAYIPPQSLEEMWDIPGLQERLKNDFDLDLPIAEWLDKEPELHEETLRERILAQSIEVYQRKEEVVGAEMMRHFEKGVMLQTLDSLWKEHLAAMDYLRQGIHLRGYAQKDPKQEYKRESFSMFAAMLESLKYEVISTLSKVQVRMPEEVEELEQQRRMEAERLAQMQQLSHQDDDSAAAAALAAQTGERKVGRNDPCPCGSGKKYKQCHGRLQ

[2] = molecular target: T1, Ubiquitin-activating enzyme e1, putative (Leishmania donovani (strain BPK282A1)) (UniProt E9BSI1); experiment: Leishmania donovani Ubiquitin Activating Enzyme (LdE1); format: functional; conditions: 30 µM
T1 sequence (whole entry): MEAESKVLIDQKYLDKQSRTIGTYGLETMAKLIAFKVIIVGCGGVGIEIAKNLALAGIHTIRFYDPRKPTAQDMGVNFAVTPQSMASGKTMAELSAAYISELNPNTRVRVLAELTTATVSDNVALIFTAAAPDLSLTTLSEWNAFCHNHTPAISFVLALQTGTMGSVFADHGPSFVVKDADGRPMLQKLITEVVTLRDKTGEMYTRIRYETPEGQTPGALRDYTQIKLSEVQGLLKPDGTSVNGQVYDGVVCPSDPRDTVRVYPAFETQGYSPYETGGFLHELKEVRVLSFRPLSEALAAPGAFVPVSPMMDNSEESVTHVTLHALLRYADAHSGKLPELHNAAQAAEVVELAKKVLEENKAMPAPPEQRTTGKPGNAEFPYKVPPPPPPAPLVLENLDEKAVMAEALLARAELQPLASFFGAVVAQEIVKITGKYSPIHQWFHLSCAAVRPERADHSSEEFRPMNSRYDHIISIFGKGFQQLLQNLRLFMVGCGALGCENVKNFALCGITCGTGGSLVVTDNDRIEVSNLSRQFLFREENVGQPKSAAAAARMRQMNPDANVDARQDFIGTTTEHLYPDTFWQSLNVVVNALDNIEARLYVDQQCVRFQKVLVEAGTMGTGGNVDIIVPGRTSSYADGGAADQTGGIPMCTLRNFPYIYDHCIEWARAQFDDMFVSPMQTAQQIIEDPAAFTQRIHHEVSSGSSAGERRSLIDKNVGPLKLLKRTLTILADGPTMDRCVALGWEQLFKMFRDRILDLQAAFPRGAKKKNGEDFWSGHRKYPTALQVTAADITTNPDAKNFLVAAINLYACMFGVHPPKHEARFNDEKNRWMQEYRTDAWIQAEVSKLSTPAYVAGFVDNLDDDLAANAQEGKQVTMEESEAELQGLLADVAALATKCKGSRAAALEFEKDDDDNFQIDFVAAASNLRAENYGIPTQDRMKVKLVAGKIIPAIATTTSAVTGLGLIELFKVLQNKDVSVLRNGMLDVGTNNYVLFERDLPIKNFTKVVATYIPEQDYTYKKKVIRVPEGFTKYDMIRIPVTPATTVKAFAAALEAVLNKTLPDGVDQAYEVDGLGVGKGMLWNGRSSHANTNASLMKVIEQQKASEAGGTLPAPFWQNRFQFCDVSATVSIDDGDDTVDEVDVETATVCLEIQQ

[3] = molecular target: AMP-activated protein kinase, AMPK (Homo sapiens) (UniProt P54646+O43741+P54619+Q9UGJ0+Q9Y478+Q13131+Q9UGI9); experiment: AMP-dependent Kinase enzyme assay. An in vitro enzyme assay that detects ADP turnover that is directly proportional to AMPK activity. This uses naive AMPK that is activated during the assay with MK-8722; format: functional; conditions: 30 µM
[4] = molecular target: Sialic acid-binding Ig-like lectin 9 (Homo sapiens) (UniProt Q9Y336); experiment: Hs-Siglec9 ALPHAscreen SOP 20170721; conditions: 10 µM
Sialic acid-binding Ig-like lectin 9 (Homo sapiens), sequence (Q9Y336 whole entry): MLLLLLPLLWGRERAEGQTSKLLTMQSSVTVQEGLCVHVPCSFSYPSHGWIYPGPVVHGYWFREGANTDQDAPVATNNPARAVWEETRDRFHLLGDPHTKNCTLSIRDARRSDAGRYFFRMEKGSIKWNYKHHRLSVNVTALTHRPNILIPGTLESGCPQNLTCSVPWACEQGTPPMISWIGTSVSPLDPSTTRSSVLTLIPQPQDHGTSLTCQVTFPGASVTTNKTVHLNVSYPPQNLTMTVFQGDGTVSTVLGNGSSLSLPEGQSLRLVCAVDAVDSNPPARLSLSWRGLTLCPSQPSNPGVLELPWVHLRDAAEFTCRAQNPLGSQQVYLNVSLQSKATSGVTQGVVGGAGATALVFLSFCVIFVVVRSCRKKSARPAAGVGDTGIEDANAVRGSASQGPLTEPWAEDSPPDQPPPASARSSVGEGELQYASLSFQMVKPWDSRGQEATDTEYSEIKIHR

[5] = test system: Trypanosoma cruzi; experiment: Trypanosoma cruzi phosphomannomutase and mannose-1-phosphate guanylyltransferase assay; format: functional; conditions: 10 µM
[6] = molecular target: T2, Arginase-2, mitochondrial (Homo sapiens) (UniProt P78540); experiment: in vitro enzyme assay to detect the production of urea directly proportional to the activity of Arginase II; format: functional; conditions: 33.3 µM; note: in the data most compounds retested in dose-response had high values
T2 sequence (whole entry): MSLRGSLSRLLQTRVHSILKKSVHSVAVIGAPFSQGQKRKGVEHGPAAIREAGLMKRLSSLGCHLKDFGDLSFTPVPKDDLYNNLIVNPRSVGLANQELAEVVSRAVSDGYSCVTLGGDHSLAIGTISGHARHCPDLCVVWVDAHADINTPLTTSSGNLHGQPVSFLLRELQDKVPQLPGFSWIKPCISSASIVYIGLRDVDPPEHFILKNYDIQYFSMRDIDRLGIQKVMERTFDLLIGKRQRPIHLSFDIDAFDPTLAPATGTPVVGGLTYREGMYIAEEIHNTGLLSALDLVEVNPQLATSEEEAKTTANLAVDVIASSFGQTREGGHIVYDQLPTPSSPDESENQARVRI

[7] = molecular target: T3, Proteasome subunit beta (Trypanosoma cruzi) (UniProt O96673); experiment: Trypanosoma cruzi proteasome chymotrypsin-like activity (TcProtChymo) assay.; note: in the data most compounds retested in dose-response had high values; format: functional; conditions: 9.37 µM
T3 sequence (whole entry): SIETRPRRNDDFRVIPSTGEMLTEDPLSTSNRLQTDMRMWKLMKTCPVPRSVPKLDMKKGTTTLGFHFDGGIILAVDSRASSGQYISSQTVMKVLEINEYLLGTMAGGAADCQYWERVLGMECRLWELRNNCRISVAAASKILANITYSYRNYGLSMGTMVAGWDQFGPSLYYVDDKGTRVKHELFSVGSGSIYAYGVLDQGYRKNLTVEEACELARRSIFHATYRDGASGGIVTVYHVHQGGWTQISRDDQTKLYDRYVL

[8] = species: Homo sapiens; experiment: To identify inhibition of the IFN signalling (Jak-Stat) pathway via expression of an eGFP reporter gene under the control of an IFN-stimulated response element (ISRE) containing MxA promoter.; format: functional; conditions: 30 µM
[9] = molecular target: T4, Tyrosyl-tRNA synthetase, putative (Trypanosoma cruzi (strain CL Brener)) (UniProt Q4DSP6); experiment: Trypanosoma cruzi tyrosyl tRNA synthetase (TcYRS) _High Tyrosine SOP; format: functional; conditions: 30 µM; note: in the data most compounds retested in dose-response had high values
T4 sequence (whole entry): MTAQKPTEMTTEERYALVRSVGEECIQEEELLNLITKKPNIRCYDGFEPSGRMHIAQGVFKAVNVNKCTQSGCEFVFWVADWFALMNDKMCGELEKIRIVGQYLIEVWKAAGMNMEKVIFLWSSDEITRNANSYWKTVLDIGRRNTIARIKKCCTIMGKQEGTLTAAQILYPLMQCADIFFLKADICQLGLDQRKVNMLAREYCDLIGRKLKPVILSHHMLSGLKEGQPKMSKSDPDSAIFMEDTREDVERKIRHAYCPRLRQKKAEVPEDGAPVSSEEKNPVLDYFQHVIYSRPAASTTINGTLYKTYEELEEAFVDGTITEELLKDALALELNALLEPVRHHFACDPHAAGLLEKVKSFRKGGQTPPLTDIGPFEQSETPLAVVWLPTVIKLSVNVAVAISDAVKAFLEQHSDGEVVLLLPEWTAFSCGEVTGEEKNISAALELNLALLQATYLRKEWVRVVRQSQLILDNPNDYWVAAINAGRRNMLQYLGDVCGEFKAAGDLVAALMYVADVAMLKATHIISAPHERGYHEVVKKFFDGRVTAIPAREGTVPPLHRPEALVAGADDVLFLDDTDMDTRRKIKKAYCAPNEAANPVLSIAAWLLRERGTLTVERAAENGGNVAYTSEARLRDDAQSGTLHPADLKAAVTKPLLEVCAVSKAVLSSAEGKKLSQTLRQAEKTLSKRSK

[10] = molecular target: T4, Tyrosyl-tRNA synthetase, putative (Trypanosoma cruzi (strain CL Brener)); experiment: Trypanosoma cruzi tyrosyl tRNA synthetase (TcYRS) SOP; format: functional; conditions: 30 µM
[11] = molecular target: Chromo domain-containing protein 1 (Saccharomyces cerevisiae (strain ATCC 204508 / S288c) (Baker's yeast)) (UniProt P32657); experiment: ScCHD-1 Enzyme Inhibition Assay; format: functional; conditions: 30 µM; note: in the data most compounds retested in dose-response had high values
Chromo domain-containing protein 1 (Saccharomyces cerevisiae (strain ATCC 204508 / S288c) (Baker's yeast)), sequence (P32657 whole entry, the tested form may be a part): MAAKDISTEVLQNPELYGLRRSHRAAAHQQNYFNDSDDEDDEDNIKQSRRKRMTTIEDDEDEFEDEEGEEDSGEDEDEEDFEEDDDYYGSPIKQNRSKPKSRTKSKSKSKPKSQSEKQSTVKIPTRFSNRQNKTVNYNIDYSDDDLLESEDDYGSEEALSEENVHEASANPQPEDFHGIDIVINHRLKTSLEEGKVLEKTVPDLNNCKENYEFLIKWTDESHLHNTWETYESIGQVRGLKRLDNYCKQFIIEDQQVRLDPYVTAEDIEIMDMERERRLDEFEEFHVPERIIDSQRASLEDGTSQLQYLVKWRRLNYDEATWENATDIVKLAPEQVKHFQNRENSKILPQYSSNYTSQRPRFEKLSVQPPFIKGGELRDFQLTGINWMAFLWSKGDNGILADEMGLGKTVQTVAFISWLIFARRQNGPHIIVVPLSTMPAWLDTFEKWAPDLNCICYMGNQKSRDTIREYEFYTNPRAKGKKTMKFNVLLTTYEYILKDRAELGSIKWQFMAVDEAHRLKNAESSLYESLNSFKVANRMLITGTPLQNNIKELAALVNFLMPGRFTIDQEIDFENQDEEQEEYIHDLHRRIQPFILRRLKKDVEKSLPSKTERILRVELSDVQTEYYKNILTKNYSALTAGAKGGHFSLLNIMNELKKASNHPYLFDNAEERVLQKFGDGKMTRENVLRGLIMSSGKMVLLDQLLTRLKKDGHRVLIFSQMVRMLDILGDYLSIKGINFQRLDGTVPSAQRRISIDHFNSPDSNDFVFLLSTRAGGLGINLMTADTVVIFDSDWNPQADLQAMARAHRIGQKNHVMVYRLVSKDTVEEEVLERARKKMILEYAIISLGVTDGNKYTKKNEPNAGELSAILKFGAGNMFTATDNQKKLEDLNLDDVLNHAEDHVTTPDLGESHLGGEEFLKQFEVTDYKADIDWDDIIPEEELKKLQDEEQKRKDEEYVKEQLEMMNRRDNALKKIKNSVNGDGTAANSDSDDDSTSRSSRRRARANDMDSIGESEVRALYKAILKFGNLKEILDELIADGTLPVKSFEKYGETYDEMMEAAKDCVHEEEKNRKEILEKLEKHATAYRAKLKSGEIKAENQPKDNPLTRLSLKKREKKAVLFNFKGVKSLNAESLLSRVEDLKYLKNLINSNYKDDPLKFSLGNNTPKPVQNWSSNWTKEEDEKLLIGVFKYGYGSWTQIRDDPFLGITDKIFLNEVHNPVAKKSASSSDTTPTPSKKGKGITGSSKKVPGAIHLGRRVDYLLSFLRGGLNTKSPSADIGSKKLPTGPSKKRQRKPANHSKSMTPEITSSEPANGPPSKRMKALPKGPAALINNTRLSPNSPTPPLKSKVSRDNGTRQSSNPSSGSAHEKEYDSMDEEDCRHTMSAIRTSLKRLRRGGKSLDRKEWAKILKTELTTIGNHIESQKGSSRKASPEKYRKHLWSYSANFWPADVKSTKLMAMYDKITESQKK

Structure (SMILES) | Percent Effect [1] | Percent Effect [2] | Percent Effect [3] | Percent Effect [4] | Percent Effect [5] | Percent Effect [6] | Percent Effect [7] | Percent Effect [8] | Percent Effect [9] | Percent Effect [10] | Percent Effect [11]
Cc1nn(C)c(Cl)c1CNCc1cccnc1N1CCOCC1 | -8.75% | 21.1% | -0.469% | -3.82% | 0.682% | -3.55% | 21% | 3.88% | 9.57% | 18.2% | -6.81%
Cc1ccc(N2CCCC(NCc3ccsc3)C2)nn1 (configuration not stated) | 1.41% | 13.5% | -7.55% | 2.96% | -6.7% | 1.6% | 8.29% | 11% | 4.43% | 16.1% | -7.21%
Cc1nc(CN2CCOC(CNc3cccnn3)C2)cs1 (configuration not stated) | 0.542% | -8.11% | -13.4% | 10.4% | 3.87% | -2.81% | 20.2% | 3.75% | 14.3% | 6.17% | -6.92%
COCCN1CCN(CCS(=O)(=O)C(F)(F)F)CC1C (configuration not stated) | -3.49% | 8.11% | -8.33% | 4.35% | -3.62% | -4.25% | 0.179% | 25.8% | 2.97% | 11% | 9.67%
Cn1cccc1C(=O)N1CCN(CC2CC2)c2ncccc2C1 | -6.82% | 10.7% | -5.74% | 2.72% | 2.7% | -56.8% | 7.18% | 3.32% | 1.04% | 10% | -4.08%
CN(Cc1cccc(O)c1)CC1CCCN(CCc2ccc(Cl)cc2)C1 (configuration not stated) | -6.32% | -13.5% | 1.05% | 9.76% | 2.64% | 4.22% | -2.32% | 27.2% | 4.3% | 11.1% | -0.68%
COCCNC(=O)NCCc1ccn(-c2ccccc2)n1 | -3.6% | -3.8% | 7.66% | 4.04% | 5.64% | -0.215% | 13.7% | 5.09% | -4.17% | 10.1% | -16.7%
CC(=O)c1cc(CN2C[C@H]3CC[C@@H]2CN(S(=O)(=O)N(C)C)C3)cs1 | -5.56% | 15.3% | -10.7% | 36% | 7.68% | 6.18% | 5.96% | 4.65% | 7.37% | 10.3% | -3.04%
O=C(c1cnoc1)N1CCC[C@]2(C[C@H](Oc3ncccc3F)CO2)C1 | -4.36% | -30.1% | -3.76% | 25% | 9.72% | -5.59% | 11.7% | 9.74% | 4.17% | 8.64% | -3.75%
CC(NC(=O)NCCCn1ccnc1)c1ccc2c(c1)CCC(=O)N2 (configuration not stated) | -5.85% | 22.8% | 0.7% | -8% | 8.4% | -2.66% | 13% | 10.8% | 5.42% | 24.1% | -6.95%
Cn1cccc1CN1CCC2(CCCN(C(=O)c3cnccn3)C2)C1 (configuration not stated) | 0.875% | 7.79% | -0.756% | -13.7% | -10.8% | 11% | 14.4% | 29.7% | -2.12% | -1.28% | -9.31%
CCc1ccccc1NC(=O)N1CCn2cnc(COC)c2C1 | -3.57% | 8.11% | -9.76% | 17.5% | 5.38% | 15.1% | 0.601% | 17.8% | 5.38% | -1.24% | -5.57%
O=C(NCCOc1ccc(F)c(F)c1)NCc1ccncc1 | -1.97% | 5.41% | 0.439% | -1.88% | -2.32% | -2.86% | 11.2% | 14.5% | -0.529% | 4.88% | -2.73%
O=C(NC1(c2cccc(F)c2)CCOCC1)c1ccccn1 | -5.05% | 2.6% | -0.416% | 0.357% | -4.03% | 2.76% | 0.499% | 14.4% | -6.45% | -6.17% | 2.74%
CCCc1n[nH]c(C2CN(Cc3nnc(C4CC4)o3)CCO2)n1 (configuration not stated) | -3.64% | 5.06% | -4.65% | 2.18% | 4.25% | -1.9% | -0.409% | 3.77% | 3.45% | 8.86% | -0.679%
O=C(CCc1ccc(Br)cc1F)NS(=O)(=O)c1ccc2c(c1)OCCO2 | -4.85% | -6.33% | 13.3% | 0.4% | -2.15% | 1.07% | 4.97% | 18.6% | -18.8% | -17.7% | -2.67%
Cc1ccccc1C(=O)Nc1cnn(CC(=O)NC2CCCC2)c1 | -4.39% | 0% | -22.8% | 4.85% | 1.98% | 1.6% | 20.5% | 6.03% | 7.29% | 11.1% | -0.609%
Cc1nc2ccccc2nc1CN(C)CC1CCCN1c1cccnn1 (configuration not stated) | -5.25% | 5.2% | 0.00702% | -11.8% | 3.23% | 1.47% | 5.58% | 21.9% | 10.5% | 2.35% | -19.8%
c1cncc(COCC2CN(Cc3ccco3)Cc3ccnn3C2)c1 (configuration not stated) | -3% | 13.5% | -6.55% | 4.29% | -0.0978% | 6.2% | 5.06% | 9.51% | 7.53% | 13.6% | -2.33%
CCS(=O)(=O)N1CCO[C@H]2[C@H](OCC3CCCC3)CC[C@@H]21 | -3.86% | 5.33% | 0.773% | 0.841% | 5.21% | -50.7% | 7.01% | 2.31% | 1.04% | 15% | -5.43%
CCOc1cc(CN(C)CCOC)ccc1OC(F)F | -7.96% | -2.6% | 2.19% | -0.762% | -9.34% | 1.38% | 10.3% | -3.34% | 0% | -1.24% | 0.485%
CCCc1cc(NC2CCc3ncnn3C2)n2ncnc2n1 (configuration not stated) | -4.43% | 5.48% | 7.3% | -5.57% | -2.74% | -0.455% | 10.1% | 17.2% | 2.15% | 7.5% | -3.04%
